Bioassay records from PubChem.
TNF necrop inh: inhibitors of TNF-alpha triggered necroptosis, primary screen, cell-based, Jurkat FADD-/-, single concentration. Jurkat FADD-/- TNF necroptosis rescue, ATP luminescence, 24 h; 0 = TNF only, 100 = no-TNF cells. activation (protection from cell death), % at 10 µM. actives 0.068% (n = 220,000). AID 463075, 2010;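 active = activation, meaning protection from cell death, of at least 50% relative to plate controls; inactive = activation below 50%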;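 note: necroptosis triggered by 40 ng/mL TNF-alpha added together with compound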
EBV gp42 inh: Epstein-Barr virus gp42 inhibitors, primary screen, biochemical, uHTS, fluorescence polarization | actives 0.42% (n = 220,000) | Glycoprotein 42 (Epstein-Barr virus (strain AG876)), Q1HVG2 | AID 1085, 2008 | inhibition, % (tested at 21.74 µM) | Fluorescence polarization binding assay, mP read-out; in the data active = inhibition above about 50%
Target sequence (Q1HVG2 whole entry, looked up): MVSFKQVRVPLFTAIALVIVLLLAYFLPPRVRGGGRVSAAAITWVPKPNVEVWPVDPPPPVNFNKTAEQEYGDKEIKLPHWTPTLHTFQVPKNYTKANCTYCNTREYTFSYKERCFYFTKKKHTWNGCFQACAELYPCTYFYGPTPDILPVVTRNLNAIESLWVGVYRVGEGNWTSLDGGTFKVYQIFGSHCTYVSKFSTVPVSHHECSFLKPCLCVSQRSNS
L929 necroptosis: inhibitors of zVAD-triggered necroptosis, primary screen, L929 cells; L929 zVAD necroptosis rescue, ATP luminescence, 24 h; with zVAD 60 µM; viability rescue, % at 10 µM; actives 0.38% (n = 220,000); AID 1377, 2008;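 active = activation, scaled between plate controls, above about 75%, limit read from the data; inactive = activation under that limit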
eIF4E 4G PPI: eIF4E–eIF4G protein interaction inhibitors, primary screen, biochemical, uHTS, TR-FRET, eIF4GI fragment. Eukaryotic translation initiation factor 4E (Mus musculus) + Eukaryotic translation …. TR-FRET eIF4E-eIF4GI(517-606) binding, 2 h. inhibition, % at 21.7 µM. actives 0.37% (n = 220,000). AID 782, 2007;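 active = inhibition above about 30%, limit read from the data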
zVAD death conf: inhibitors of zVAD-triggered necroptosis in L929, confirmation, L929 cells, duplicate runs; activation (protection from necroptosis), % at 10 µM; L929 zVAD-induced necroptosis rescue, ATP luminescence, 24 h; actives 16% (n = 760); shares compounds with L929 necroptosis;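 active = mean protection from necroptosis of at least 50% over duplicate tests; inactive = mean protection below 50%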
A number is an active result; i = inactive; nt = not tested or not shown. The list is not random: actives were taken first. Their share in the collection is about 1.2%.

SMILES	TNF necrop inh	EBV gp42 inh	L929 necroptosis	eIF4E 4G PPI	zVAD death conf
Cn1nnnc1SCc1ccc(Cl)cc1	i	i	83	i	i
CCn1nc(C)c(CNC(=O)c2cc(COc3ccc(F)cc3Cl)on2)c1C	i	i	i	i	nt
N#Cc1c(N)n[nH]c1-c1cc2c([nH]1)CCCC2	i	i	88	i	i
C=CCn1c(SCc2ccc(C(=O)Nc3nccs3)cc2)nnc1-c1ccc(C)c(Cl)c1	i	i	103	i	60
CC1Cc2ccccc2N1S(=O)(=O)c1cccc(C(=O)N2CCN(c3ncccn3)CC2)c1 (stereo unspecified)	i	i	i	i	nt
CCCCn1c2nc3ccccc3nc2c2c(=O)n(-c3ccccc3)cnc21	i	i	nt	i	nt
Cn1cc(C(=O)N/N=C/c2cccs2)c2ccccc21	i	i	81	i	i
O=C(Nc1ccccn1)c1sc2cccc(F)c2c1Cl	i	i	i	i	nt
Cc1ccc2c(C)nc(Nc3nc(CSc4nc5ccccc5[nH]4)cc(=O)[nH]3)nc2c1	i	i	87	i	53
CCCCOC(=O)C(C#N)c1nc2ccccc2nc1N1CCOCC1 (stereo unspecified)	i	i	i	i	nt
COc1ccc(NC(=O)Nc2cc(C)cc(C)c2)cn1	i	i	i	i	nt
Cn1nnnc1SCc1ccc(C(=O)Nc2nccs2)cc1	i	i	92	i	88
O=CNC1CCCc2c1[nH]c1ccc(Cl)cc21 (stereo unspecified)	i	i	i	i	nt
COc1ccc(C2CC(=O)Oc3c(C(CCN4CCCCC4)c4ccc(N(C)C)cc4)c(OC)cc(OC)c32)cc1 (stereo unspecified)	i	i	i	i	nt
Cc1cc(C)cc(NC(=O)Nc2ccc(N3CCCCC3)cc2)c1	i	i	77	i	i
CCN(c1ccccc1)S(=O)(=O)c1ccc(Cl)c(NC(=O)CN2C(=O)NC3(CCCC3)C2=O)c1	i	i	i	i	nt
O=C(NCCNC(=O)c1cc(OCC(F)(F)F)ccc1OCC(F)(F)F)Nc1ccccc1	i	i	i	i	nt
CCc1ccc(CN(C)C(=O)CCc2nc3ccccc3n(-c3ccc(OC)cc3)c2=O)cc1	i	i	i	i	nt
O=c1/c(=C/c2ccc(O)cc2)sc2n1CCCN=2	i	i	i	i	nt
COc1ccc(NC(=O)NC23CC4(C)CC(C)(CC(C)(C4)C2)C3)cc1	i	i	75.6	i	i
CCOc1ccc(CC(=O)NNC(=S)NC)cc1Br	i	i	i	i	nt
Cc1cc(C(=O)N/N=C/C=C/c2cccc([N+](=O)[O-])c2)n[nH]1	i	i	87.2	i	i
CCNc1nc(NCC)nc(Oc2ccc(N)cc2)n1	i	i	78	i	i
N#Cc1ccc(Cl)cc1NC(=O)CSc1nc2nc(-c3cccs3)cc(C(F)(F)F)c2c(=O)[nH]1	i	i	i	31	nt
COc1ccc(OCc2nnc(NC(=O)Nc3ccccc3F)s2)cc1	i	i	83	i	i
SMILES	TNF necrop inh	EBV gp42 inh	L929 necroptosis	eIF4E 4G PPI	zVAD death conf
CCn1c(=O)c2cc(C(=O)N3CCCC3)sc2c2ccccc21	i	i	i	i	nt
O=C(N/N=C/C=C/c1ccccc1)c1cc(C2CC2)[nH]n1	i	i	77.4	i	i
Clc1ccc(COn2ccnc2)cc1Cl	88	i	88	i	92
Oc1ccccc1N=Cc1ccc[nH]1	i	i	97	i	i
O=C(O)/C=C/C(=O)Nc1ccc(Oc2ncnc3cc(Cl)ccc23)nc1	i	i	i	i	nt
Cc1ccc(NC(=O)COC(=O)c2ccc3c(c2)NC(=O)C2CCCN32)cc1 (stereo unspecified)	i	i	83	i	i
COc1cc(C)c(NC(=O)C(=S)NCCc2ccccc2)cc1C	i	i	i	i	nt
COc1ccc(OCC(=O)Nc2ccc3oc(-c4ccncc4)nc3c2)cc1	i	i	i	i	nt
COc1ccc2c(c1)O[C@@H](c1cccc(C(F)(F)F)c1)[C@H](O)C2=O	i	i	i	i	nt
O=C(Nc1ccc(N2CCCC2)cc1)C(c1ccccc1)c1ccccc1	i	i	i	i	nt
COc1ccc(CC(=O)Nc2ccc(N3CCOCC3)cc2)cc1S(=O)(=O)N1CCOCC1	i	i	i	i	nt
O=C(/C=C/c1ccccc1)Nc1nnc(-c2ccco2)o1	i	i	i	i	nt
Cc1ccc(NC(=O)c2ccccc2)cc1-n1cnnn1	i	i	75	i	i
O=Cc1ccc2noc(-c3ccc(F)cc3)c2c1	i	151	82	i	i
COC(=O)c1ccc2c(c1)SC1=C(CCCC1=O)N2	i	146	i	i	nt
COc1ccc(OCC(=O)N2CC3(C)CC2CC(C)(C)C3)cc1 (stereo unspecified)	i	i	i	36	nt
Fc1cccc(F)c1/C=N/Nc1ccccn1	i	i	90.3	i	i
CCCC(=O)Nc1cccc(C(=O)Nc2nccs2)c1	i	i	98	i	i
CC(C)(C)c1ccc(S(=O)(=O)N(CCCN2CCOCC2)Cc2cccs2)cc1	i	i	nt	i	nt
Clc1ccc2[nH]c3c(c2c1)CCc1cn[nH]c1-3	90	i	101	i	83
O=C1C2CC=CCC2C(=O)N1Cc1nnc(-c2ccccc2Br)o1 (stereo unspecified)	i	i	i	i	nt
CC(C)N1CC=C2C(C#N)=C(N)C(C#N)(C#N)[C@H](c3ccoc3)[C@H]2C1	i	130	i	i	nt
COc1ccc(C2=CC(=O)C=CC2=O)cc1	i	i	i	41	nt
O=C1Nc2cccnc2Sc2ccccc21	i	i	i	i	nt
Cc1[nH]n(-c2ccccc2)c(=O)c1/C=N/NC(=O)C(C)C	i	i	i	i	nt
SMILES	TNF necrop inh	EBV gp42 inh	L929 necroptosis	eIF4E 4G PPI	zVAD death conf
CCOc1ccccc1NC(=O)CSc1nnnn1-c1ccc(C(=O)OC)cc1	i	i	77.5	i	i
O=c1c2ccccc2nc(/C=C/c2cccnc2)n1CCc1ccccc1	i	i	i	i	nt
COc1ccc(C(=O)/C=C/c2cn(CC(O)CN3CCOCC3)c3ccccc23)cc1 (stereo unspecified)	i	i	82.3	i	i
O=C(Oc1ccc(-c2cnc3ccccc3n2)cc1)c1ccc(Cl)c([N+](=O)[O-])c1	i	i	87	i	i
CCOc1ccc2oc(C(=O)NCC(C)(C)CN(C)C)c(C)c2c1	i	i	i	i	nt
O=S(=O)(CC(CN1CCCC1)N1CCCC1)c1ccc2ccccc2c1 (stereo unspecified)	i	i	82	i	i
N#Cc1ccc(CSc2nnc(-c3c[nH]c4ccccc34)n2-c2ccccc2)cc1	i	i	i	i	nt
Cn1c(CNc2ccccc2)nc2ccccc21	i	i	i	i	nt
Cc1ccc(NS(=O)(=O)c2ccc3[nH]c(=O)[nH]c3c2)c(C)c1	i	i	i	i	nt
FC(F)(F)c1cnc2c(c1)Nc1ccccc1S2	i	i	98	i	58
